Structures are written as SMILES. Where a name gives a salt, the structure may show the parent alone. ± gives the standard deviation of the averaged measurements.

The values that follow come from the supplement of paper PMC9262897, “Low-cost anti-mycobacterial drug discovery using engineered E. coli” (Nature Communications, 2022).

Assay in all cases: growth (OD600 after 10 h); higher = more growth (less inhibition)
Test [1] has as its system E. coli TESEC Alr+ wild-type control. The following applies: compound 0.1 mM; raw OD600 reference: median of DMSO wells 0.241, cell-free background 0.041. The protocol: (§1)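 TESEC Mtb Alr E. coli, or the Alr+ wild-type control, in 384-well plates with Prestwick library compounds at 0.1 mM and 1% DMSO, across arabinose induction levels of 1E3 to 1E7 nM. Growth is read as OD600 after 10 h at 37 °C in triplicate biological replicates.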

The subject of test [2] is E. coli TESEC Mtb Alr. The note with it: compound 0.1 mM. Here is the method: as §1
A further test relates to E. coli TESEC Mtb Asd. The following applies: compound 0.1 mM. The protocol:
(§2)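 TESEC E. coli strains in which the native enzyme is deleted and replaced by arabinose-inducible Mtb Asd, DapB, CysH or TrpD, each grown in its selective medium. Strains were screened against the Prestwick library at 0.1 mM and 1% DMSO in 384-well format at low and high arabinose induction. Growth is read as OD600 after 10 h in triplicate.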

A further test relates to E. coli TESEC Mtb DapB. The note with it: compound 0.1 mM. The protocol:
as §2

Test [3] concerns E. coli TESEC Alr+ wild-type control. The following applies: compound 0.1 mM; raw OD600 reference: median of DMSO wells 0.49, cell-free background 0.052. Here is the method:
(§3)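 TESEC Mtb Alr E. coli (ΔaraC ΔtolC ΔentC Δalr ΔdadX, arabinose-inducible Mtb Alr) or the Alr+ wild-type control strain, grown in defined M9-fructose medium without D-alanine in 96-well plates with Prestwick library compounds at 0.1 mM and 1% DMSO. Low Alr induction is 0.1 µM arabinose and high induction is 10 mM arabinose.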

Test [4] deals with E. coli TESEC Mtb Alr. The note with it: compound 0.1 mM. The protocol:
as §3
The source holds these as a separate data set.

Setting [5] is: arabinose 1000 nM, raw OD600 reference: median of DMSO wells 0.294, cell-free background 0.041.
[6] abbreviates: arabinose 10000 nM, raw OD600 reference: median of DMSO wells 0.264, cell-free background 0.041.
The mark [7] stands for this setting: arabinose 100000 nM, raw OD600 reference: median of DMSO wells 0.201, cell-free background 0.041.
The mark [8] stands for this setting: arabinose 1000000 nM, raw OD600 reference: median of DMSO wells 0.193, cell-free background 0.041.
[9] abbreviates: arabinose 10000000 nM, raw OD600 reference: median of DMSO wells 0.146, cell-free background 0.041.
Setting [10] is: arabinose induction (level): High, raw OD600 reference: median of DMSO wells 0.331, cell-free background 0.041.
Where [11] appears, read: arabinose induction (level): Low, raw OD600 reference: median of DMSO wells 0.417, cell-free background 0.041.
The mark [12] stands for this setting: arabinose induction (level): High, raw OD600 reference: median of DMSO wells […], cell-free background 0.041.
[13] abbreviates: arabinose induction (level): Low, raw OD600 reference: median of DMSO wells 0.227, cell-free background 0.041.
[14] abbreviates: arabinose 100 nM, raw OD600 reference: median of DMSO wells 0.413, cell-free background 0.052.
Where [15] appears, read: arabinose 10000000 nM, raw OD600 reference: median of DMSO wells […], cell-free background 0.052.

In the case of `COc1ccc(-c2ccc(=N)n(CCCC(=O)O)n2)cc1` [Gabazine bromide], the growth in test [1] amounted to 0.247 ± 0.012; with E. coli TESEC Mtb Alr [2] (setting [5]) it was 0.279 ± 0.029; with E. coli TESEC Mtb Alr [2] (setting [6]) it was 0.262 ± 0.007; in the test on E. coli TESEC Mtb Alr [2] (setting [7]), 0.225 ± 0.027; with E. coli TESEC Mtb Alr [2] (setting [8]), 0.19 ± 0.0086; with E. coli TESEC Mtb Alr [2] (setting [9]), 0.148 ± 0.0044. For the same compound, the growth in the test with E. coli TESEC Mtb Asd (setting [10]) stood at 0.232 ± 0.02; in the test on E. coli TESEC Mtb Asd (setting [11]) it was 0.342 ± 0.055; with E. coli TESEC Mtb DapB (setting [12]), 0.206 ± 0.0056; in the test on E. coli TESEC Mtb DapB (setting [13]), 0.208 ± 0.021; in test [3] it was 0.599 ± 0.11; in the test on E. coli TESEC Mtb Alr [4] (setting [14]), 0.402 ± 0.0095. Further, the growth in the test with E. coli TESEC Mtb Alr [4] (setting [15]) came to 0.341 ± 0.0049.
As to `CCc1cc(Cl)c(OC)c(C(=O)NC[C@@H]2CCCN2CC)c1O` [S(-)Eticlopride hydrochloride], the growth in test [1] is 0.191 ± 0.013; in the test with E. coli TESEC Mtb Alr [2] (setting [5]) it was 0.242 ± 0.024; in the test on E. coli TESEC Mtb Alr [2] (setting [6]) it was 0.271 ± 0.0095; in the test with E. coli TESEC Mtb Alr [2] (setting [7]) it was 0.17 ± 0.0077; in the test on E. coli TESEC Mtb Alr [2] (setting [8]), 0.122 ± 0.0019; in the test on E. coli TESEC Mtb Alr [2] (setting [9]), 0.163 ± 0.0043. For the same compound, the growth in the test on E. coli TESEC Mtb Asd (setting [10]) stood at 0.189 ± 0.015; in the test with E. coli TESEC Mtb Asd (setting [11]) it was 0.356 ± 0.07; with E. coli TESEC Mtb DapB (setting [12]), 0.181 ± 0.011; with E. coli TESEC Mtb DapB (setting [13]), 0.259 ± 0.0028; in test [3], 0.567 ± 0.012; in the test on E. coli TESEC Mtb Alr [4] (setting [14]), 0.399 ± 0.0083. Also, the growth in the test with E. coli TESEC Mtb Alr [4] (setting [15]) was 0.272 ± 0.021.
For `CC(=O)Nc1c(I)c(C(=O)N[C@H]2C(O)O[C@H](CO)[C@@H](O)[C@@H]2O)c(I)c(N(C)C(C)=O)c1I` (some centres not stated) [Metrizamide], the growth is 0.246 ± 0.014 in test [1]; 0.307 ± 0.014 in the test with E. coli TESEC Mtb Alr [2] (setting [5]); 0.273 ± 0.0038 in the test on E. coli TESEC Mtb Alr [2] (setting [6]); 0.238 ± 0.034 in the test with E. coli TESEC Mtb Alr [2] (setting [7]); 0.188 ± 0.0051 with E. coli TESEC Mtb Alr [2] (setting [8]); 0.16 ± 0.0066 in the test with E. coli TESEC Mtb Alr [2] (setting [9]). Also, the growth with E. coli TESEC Mtb Asd (setting [10]) is 0.247 ± 0.017; in the test with E. coli TESEC Mtb Asd (setting [11]), 0.352 ± 0.0067; in the test on E. coli TESEC Mtb DapB (setting [12]), 0.218 ± 0.025; with E. coli TESEC Mtb DapB (setting [13]) it was 0.212 ± 0.013; in test [3], 0.61 ± 0.014; in the test with E. coli TESEC Mtb Alr [4] (setting [14]) it was 0.403 ± 0.012. This compound also registered a growth in the test on E. coli TESEC Mtb Alr [4] (setting [15]) of 0.334 ± 0.011.
Turning to `COc1ccc(Cl)cc1C(=O)NCCc1ccc(S(=O)(=O)NC(=O)NC2CCCCC2)cc1` [Glibenclamide], the growth in test [1] was determined as 0.122 ± 0.0053; in the test on E. coli TESEC Mtb Alr [2] (setting [5]), 0.166 ± 0.035; in the test with E. coli TESEC Mtb Alr [2] (setting [6]) it was 0.146 ± 0.004; in the test on E. coli TESEC Mtb Alr [2] (setting [7]) it was 0.144 ± 0.0077; with E. coli TESEC Mtb Alr [2] (setting [8]), 0.0688 ± 0.0014; in the test with E. coli TESEC Mtb Alr [2] (setting [9]), 0.125 ± 0.0025. In addition, the growth with E. coli TESEC Mtb Asd (setting [10]) was 0.154 ± 0.02; in the test with E. coli TESEC Mtb Asd (setting [11]), 0.218 ± 0.015; in the test on E. coli TESEC Mtb DapB (setting [12]) it was 0.158 ± 0.013; in the test on E. coli TESEC Mtb DapB (setting [13]), 0.173 ± 0.014; in test [3], 0.355 ± 0.032; in the test with E. coli TESEC Mtb Alr [4] (setting [14]), 0.349 ± 0.12. The compound further gave a growth in the test on E. coli TESEC Mtb Alr [4] (setting [15]) of 0.0906 ± 0.0069.
